Screening results: PubChem, National Center for Advancing Translational Sciences (NCATS)
Rab9 prom act: Rab9 promoter activation | Huh7 Rab9 promoter-luciferase reporter, luminescence, 24 h | Potency, µM (titrated, usually from 9.22 µM), inactives show at the highest dose activation, negative = inhibition, hits mostly activators | 2.8% of 320,000 active | AID 485297; note: % of control where 0% means no effect; nearly all actives have a fitted effect of over 60% in size
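Rab9 promoter-driven luciferase in stably transfected Huh7 cells; 1500 cells/well rested 2 h, exposed to compound in DMSO for 24 h at 37 °C, 5% CO2. Luminescence read 10 min after adding luciferase reagent at ambient temperature.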
ELG1 genotox: induces genotoxicity in HEK293T cells with luciferase-tagged ELG1 | HEK293T ELG1-luciferase reporter, luminescence, 16 h | Potency, µM (top dose mostly 46 µM), without a hit: at the highest dose activity change, positive = activation, hits mostly activators | 1.3% of 330,000 active; note: % of control where 0% means no effect; nearly all actives have a fitted effect of over 60% in size
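16 hr compound incubation (37 °C, 5% CO2) of HEK293T cells carrying luciferase-tagged ELG1; luciferase then measured by ONE-Glo luminescence after 30 min at RT.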
ELG1 repair inh: ELG1-dependent DNA repair inhibition | Potency, µM (highest dose often 46.1 µM), for inactives: at the highest dose activity change, negative = inhibition, usual class: inhibitors | 2.3% of 330,000 active | AID 504467 | HEK293T ELG1-luciferase reporter, luminescence, 16 h; DNA damage induced by 5-fluorouridine; note: % is set by controls: 0 for no effect and ±100 for the full control effect; nearly all actives have a fitted effect of over 55% in size
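Quantitative HTS, concentration-response format. 2,000 cells/well co-treated with 5-fluorouridine and compound, 16 hr in 5% CO2 at 37 °C; ONE-Glo luminescence read after 30 min.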
FLuc modulator: counter-screen for miR-21 project: firefly luciferase inhibitors or activators | 6.9% of 360,000 active | AID 588342 | Potency, µM (titrated, usually from 57.5 µM), inactives show at the highest dose activity change, negative = inhibition, actives largely listed as inhibitors | purified FLuc, Km substrates, luminescence inhibition;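 note: plate controls were vehicle for no effect and reference inhibitor for full effect; nearly all actives have a fitted effect of over 55% in size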
Target sequence (P08659 whole entry, looked up): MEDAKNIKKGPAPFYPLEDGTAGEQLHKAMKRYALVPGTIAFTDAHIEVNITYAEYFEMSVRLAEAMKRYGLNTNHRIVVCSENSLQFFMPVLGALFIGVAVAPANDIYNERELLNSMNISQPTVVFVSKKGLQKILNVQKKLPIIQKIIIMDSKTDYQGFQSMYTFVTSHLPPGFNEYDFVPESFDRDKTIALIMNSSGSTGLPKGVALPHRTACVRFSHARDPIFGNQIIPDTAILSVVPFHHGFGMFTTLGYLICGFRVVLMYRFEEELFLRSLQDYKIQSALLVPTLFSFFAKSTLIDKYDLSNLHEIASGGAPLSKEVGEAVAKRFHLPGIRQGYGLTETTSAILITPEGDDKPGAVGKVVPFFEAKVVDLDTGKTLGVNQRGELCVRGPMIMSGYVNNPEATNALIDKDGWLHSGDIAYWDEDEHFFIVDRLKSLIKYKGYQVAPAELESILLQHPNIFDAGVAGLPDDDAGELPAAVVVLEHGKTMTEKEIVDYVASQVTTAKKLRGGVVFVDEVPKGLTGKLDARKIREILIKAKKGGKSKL
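Biochemical qHTS of compounds, final roughly 60 µM downward over six points, against 10 nM purified firefly luciferase using Km concentrations of substrates (10 uM D-luciferin, 10 uM ATP) in Tris acetate pH 7.5 buffer; luminescence output.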
NPC1 promoter act: activates the NPC1 promoter. 2.4% of 320,000 active. Huh7 NPC1 promoter luciferase reporter, 24 h. AID 485313. Potency, µM (titrated, usually from 9.22 µM), without a hit: at the highest dose activation, usual class: activators; note: % of control where 0% means no effect; nearly all actives have a fitted effect of over 60% in size
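Huh7 cells stably carrying NPC1 promoter–luciferase, plated in Opti-MEM with 10% FBS for 2 h, were exposed to compound in DMSO for 24 h at 37 °C; luciferase reagent was added for 10 min and luminescence read.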
SMN2 splice up: SMN2 splice variant enhancement. AID 1458. HEK293 SMN2-luciferase splicing reporter, luminescence, 30-36 h. 2.8% of 210,000 active. Potency, µM (doses to about 46.1 µM), for inactives: at the top dose activity change, positive = activation, hits mostly activators; note: % of control where 0% means no effect; nearly all actives have a fitted effect of over 55% in size
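HEK293 cells carry an SMN2 minigene-luciferase reporter in which exon 7 inclusion puts luciferase in frame. Cells were seeded at 2000 cells/well, attached for 10-12 hours, then exposed to compounds for 30-36 hours at 37C before ONE-Glo luminescence.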
* = called active by the depositor; ? = inconclusive; · = no result given; [ ] = dose if it differs, or a comment. Hits are enriched below; roughly 9.4% of the tested compounds scored in any of these assays. Calls come from the whole dose curve; as a rule, active = well fitted curve in the direction sought with a large enough effect; inconclusive = small, poorly fitted or top-dose-only effect, or another doubt; inactive = no such curve, though single readings can be large; an effect the other way counts as inactive or inconclusive. Potency is the fitted concentration of half-maximal effect.

SMILES	Rab9 prom act	ELG1 genotox	ELG1 repair inh	FLuc modulator	NPC1 promoter act	SMN2 splice up
COc1ccc(NC(=O)CN2C(=O)C3(SCC(=O)N3c3cccc(OC)c3)c3ccccc32)cc1 (stereo not drawn)	·	·	·	-9%	·	·
COc1ccc2oc(=N)c(C(=O)Nc3ccccc3Cl)cc2c1	2.5µM*	?	?	0.54µM*	3.5µM*	·
S=C(NCCc1cccc(Cl)c1)NC1CCCCC1	2.8µM*	?	?	19µM*	3.5µM*	·
O=C(N/N=C/c1ccc(O)cc1O)c1ccc(CN2C(=O)c3cccc4cccc2c34)cc1	-42%	14%	2.9µM*	-1%	-30%	-81%
CCc1ccc(N2CCn3c2nc2c3c(=O)n(Cc3cccc(C)c3)c(=O)n2C)cc1	·	·	·	1%	·	·
CC(C)(C)c1ccc(S(=O)(=O)c2cn(CC(=O)Nc3ccccc3)c3ccccc3c2=O)cc1	·	·	·	0%	·	3%
FC(F)Sc1ccc(N=C2NN=C(c3ccc4c(c3)OCCO4)CS2)cc1	21%	2%	?	?	2%	-11%
COc1cc(OC)cc(C(=O)Nc2ccccc2-c2nc3ccccc3s2)c1	·	·	·	-4%	·	-13%
O=C(NCc1ccccc1)c1ccc(NC(=O)c2nsc3ccccc23)cc1	·	·	·	6µM*	·	·
O=C(Nc1ccccn1)C1CCN(c2ncnc3c2nc2n3CCCCC2)CC1	-2%	-6%	2.6µM*	-2%	-3%	·
Cc1cccc(N(CC(=O)N(C)Cc2ccccc2)S(=O)(=O)c2ccccc2)c1C	·	·	·	2%	·	-2%
Cc1ccc(NC(=O)Cn2nc(-c3ccccc3)nc(Cc3ccc(Cl)cc3)c2=O)cc1	·	·	·	-2%	·	·
O=C(c1cc(-c2cccnc2)nc2ccc(Br)cc12)N1CCN(c2ncccn2)CC1	3%	-10%	?	21µM*	-1%	-16%
O=C(CCCn1c(=S)[nH]c2cc3c(cc2c1=O)OCO3)N1CCN(c2ccccc2F)CC1	-6%	-15%	23µM*	-1%	-4%	-28%
Cc1ccc(C(=O)CSc2nsc(C)c2C#N)cc1	3.2µM*	?	?	11µM*	3.5µM*	13µM*
CC(C)COC[C@H](CN(Cc1ccccc1)c1ccccc1)N1CCCC1	·	·	·	·	·	-11%[20.6 µM]
COc1cc(/C=N/NC(=O)c2nnn(-c3nonc3N)c2-c2cccs2)ccc1O	2%	-11%	-7%	?	-1%	·
CCOc1ccc(Nc2cc3n(c(=O)n2)CCc2cc(OC)c(OC)cc2-3)cc1	-1%[1.84 µM]	?	-31%	13µM*	-5%	·
COc1cc(OC)cc(C(=O)NC(=S)Nc2nc(-c3cc4ccccc4o3)cs2)c1	-1%	-2%	-4%	2%	-2%	·
CCC(=O)Nc1ccc(C(=O)NNC(=O)c2ccccc2)cc1	-4%	2%	17%	-4%	5%	·
Cc1ccc(NC(=O)N2CCN3CCCCC3C2)cc1C (stereo not drawn)	·	·	·	3%	·	·
CCCCC(=O)Nc1ccc(OCc2cc(=O)n3ccc(C)cc3n2)cc1	·	·	·	4%	·	·
Cc1cc(NC(=O)c2cccc(C(=O)Nc3cc(C)on3)n2)no1	-16%	-4%	?	-2%	0%	14%
COc1ccc(C2C3=C(Nc4ncnn42)c2ccccc2CCC3)cc1 (stereo not drawn)	5%	13%	3%	0%	-6%	·
Cc1nc(SCC(=O)c2ccc(Cl)s2)c2oc3ccccc3c2n1	?	0%	2%	9.5µM*	?	12%
SMILES	Rab9 prom act	ELG1 genotox	ELG1 repair inh	FLuc modulator	NPC1 promoter act	SMN2 splice up
CCc1c(C)nc2ncnn2c1Nc1ccc(C(C)=O)cc1	13%	18µM*	?	27µM*	27%	16%
Cc1ccc(NC(=O)Cc2nc(COC(=O)c3c(F)cccc3Cl)cs2)cc1	·	-1%	18µM*	·	·	·
COc1ccc(-n2c(N)c(C(=O)NCc3ccco3)c3nc4ccccc4nc32)cc1OC	2%	10%	6.5µM*	-3%	-5%	-15%
Cc1nn(C)c(C)c1/C=C/C(=O)O	11%	4%	-1%	0%	-5%	0%
CCOc1ccc(OCC)c(NC(=O)C2CCCN(S(=O)(=O)c3cc(Br)cc4c3N(C(=O)CC)CC4)C2)c1 (stereo not drawn)	·	·	·	2%	·	11%
COC(=O)C1CN(C(=O)COc2ccc(Cl)cc2Cl)c2ccccc2O1 (stereo not drawn)	1%	3%	4%	19µM*	1%	·
COc1ccc(-c2sc3ccc(OC)cc3c2C#Cc2cncn2C)cc1	·	-2%	5.8µM*	·	·	·
CC1CCCCN1S(=O)(=O)c1cc2c(=O)nc3ccccn3c2cc1Cl (stereo not drawn)	·	·	·	-1%	·	·
CC(=O)c1cccc(NC(=S)NC(=O)C(C)C)c1	-1%	0%	16%	4%	0%	13%
CCn1c(=O)n(CC)c2cc(N3CCCC3)c(NC(=O)c3cc(Cl)ccc3OC)cc21	-12%	-11%	18µM*	0%	-2%	·
Cc1cc2ccccc2n2c(SCC(=O)Nc3ccc(S(=O)(=O)N4CCC(C)CC4)cc3)nnc12	0%	-3%	26µM*	2%	-7%	-25%
Cc1cc(C(=O)O)c(C)n1-c1ccccc1	-1%	1%	-3%	5%	4%	-10%
O=C(Nc1ccc(S(=O)(=O)Nc2ncccn2)cc1)c1cc(=O)c2ccccc2o1	·	·	·	4%	·	-1%
Cc1cc(C(=O)N/N=C2\CC(=O)c3ccccc32)c(C)n1-c1ccccc1	3.5µM*	?	?	2.7µM*	?	10µM*
O=C(O)c1cccc(N/N=C(\N=Nc2ccccc2)c2ccccc2)c1	?	?	?	17µM*	?	·
COc1ccc(C2=CC(c3ccccc3Cl)n3nc(-c4ccc(C)cc4)nc3N2)cc1 (stereo not drawn)	·	·	·	-7%	·	-8%
COC(=O)c1ccc(Cl)c(NC(C)=O)c1	-2%	1%	10%	0%	0%	4%
CCOC(=O)c1csc(-c2ccc(OC)c(OC)c2)n1	0%	-1%	?	?	-1%	-5%
